Cardio protect = protects H9c2 cardiomyocytes from peroxide injury. H2O2 injury protection, ATPLite, 2 h. 0.63% of 360,000 active. protection from H2O2 cell death, % at 20 µM;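 active = compounds giving at least 50% protection of heart cells from peroxide-induced death in the single-dose screen, raw or plate-pattern-corrected value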
PHOSPHO1 block = inhibitors of human PHOSPHO1 phosphatase. inhibition, % at 13.3 µM. recombinant PHOSPHO1, absorbance phosphatase assay. Q8TCT1. 1.1% of 290,000 active; in the data active = inhibition above about 60%
Target sequence (Q8TCT1 whole entry, looked up): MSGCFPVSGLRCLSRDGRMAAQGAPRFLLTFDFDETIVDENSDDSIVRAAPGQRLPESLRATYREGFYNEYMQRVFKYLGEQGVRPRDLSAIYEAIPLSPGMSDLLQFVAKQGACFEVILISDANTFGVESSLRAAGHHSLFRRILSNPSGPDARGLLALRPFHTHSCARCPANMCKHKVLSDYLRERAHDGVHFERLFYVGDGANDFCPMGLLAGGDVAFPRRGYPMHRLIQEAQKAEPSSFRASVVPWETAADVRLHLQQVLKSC
M18AAP inhibitor = PfM18AAP enzyme inhibition. recombinant PfM18AAP, H-Glu-NHMec fluorogenic cleavage. inhibition, % at 7.35 µM. 1.2% of 290,000 active. AID 1822;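 active = inhibition above the campaign mean inhibition over all tested compounds plus 3 SD, cut at about 28% in these data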
PfG6PD inh = PfG6PD (Plasmodium falciparum) enzyme inhibition; PfGluPho enzyme, NADPH resazurin-diaphorase fluorescence; inhibition, % at 20 µM; 0.78% of 350,000 active;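 active = inhibition reaching at least a set limit at 20 µM in the primary screen, cut at about 59% in these data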
ALR inh = human ALR oxidase inhibition via reduced H2O2. inhibition, % (no concentration beside the values). 3.8% of 290,000 active. purified ALR, DTT oxidation, H2O2 HRP-luminol luminescence. AID 485317;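 active = mean replicate inhibition above about 79%, with every replicate also reaching it, limit read from the data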
Target sequence (P55789 whole entry, looked up): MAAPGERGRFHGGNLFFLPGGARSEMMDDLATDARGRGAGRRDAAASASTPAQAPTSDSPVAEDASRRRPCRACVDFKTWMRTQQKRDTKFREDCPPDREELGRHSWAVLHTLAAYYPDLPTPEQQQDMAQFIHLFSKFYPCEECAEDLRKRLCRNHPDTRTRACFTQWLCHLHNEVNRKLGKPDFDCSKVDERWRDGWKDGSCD
Large screens that a line does not name were inactive. Shown are actives, neighbours in structure and some others; about 5.6% of the full set was active somewhere.

Cn1ccnc1SCC(=O)c1ccc(OC(F)F)cc1	none (no result: ALR inh)
CCCS(=O)(=O)N1CCCC(C(=O)NCCCN(C)c2ccccc2)C1 (stereo unspecified)	ALR inh 82
CC[C@@H](NCCCn1cnc2c(SC)ncnc21)c1ccccc1	none (no result: PHOSPHO1 block, M18AAP inhibitor, ALR inh)
COc1cc(C(C)=O)ccc1OCC(O)CN1CCN(c2ccc(C)c(C)c2)CC1 (stereo unspecified)	ALR inh 98
C=CCc1cc(C(=O)N2CCCCC2)ccc1O	none
CCn1c(SCC(=O)N/N=C/C(C)=C/c2ccco2)nnc1-c1ccccc1	PHOSPHO1 block 69.6
C/C(=N\Nc1nc(C)cc(-c2ccccc2)n1)c1cccc(N)c1	ALR inh 99
Cc1ccc(C)c(CNS(=O)(=O)c2c(C(=O)N3CCCC3)c(C)n(C)c2C)c1	none
NS(=O)(=O)c1ccc(NCc2c(F)cccc2Cl)cc1	none (no result: ALR inh)
CC(C)C1C(C#N)=C(N)Oc2n[nH]c(-c3cccs3)c21 (stereo unspecified)	ALR inh 82
CCOC(=O)c1ccc(NC(=O)CSc2nnc(CNC(=O)c3ccccc3F)o2)cc1	none
O=C(Nc1cccn(Cc2c(F)cccc2Cl)c1=O)NC1CCCCC1	M18AAP inhibitor 28 (no result: ALR inh)
O=C(O)CC12CC3CC(C1)CC(n1ncc(NCc4ccccc4)c(Cl)c1=O)(C3)C2	none
O=C(/C=C/c1ccco1)Nc1ccccc1N1CCCC1	ALR inh 98.9
Cc1sccc1C1C(C#N)=C(N)SC(N)=C1C#N	none (no result: Cardio protect, PfG6PD inh)
COc1cc(-c2cc(NC=O)c3ncc(-c4ccc(C(C)=O)cc4)n3c2)cc(OC)c1OC	Cardio protect 81 (no result: PHOSPHO1 block, M18AAP inhibitor, PfG6PD inh, ALR inh)
COc1ccc(NC2CCCN(C(=O)c3ccc4[nH]c(C)c(C)c4c3)C2)cc1OC (stereo unspecified)	ALR inh 99
O=S1(=O)CCN(Cc2cccnc2)CC1	none (no result: PHOSPHO1 block, M18AAP inhibitor, ALR inh)
O=C(CCCc1nc2ccccc2s1)Nc1nccs1	PHOSPHO1 block 92.3
CSc1nc(N)c2cn[nH]c2n1	none (no result: PHOSPHO1 block, M18AAP inhibitor, ALR inh)
Cc1cccc(NC(=S)NNc2cccc(Cl)c2)c1	none
CCCN(C(=O)CSc1n[nH]c(-c2ccc(OC)cc2)n1)c1c(N)n(Cc2ccccc2)c(=O)[nH]c1=O	ALR inh 86 (no result: PHOSPHO1 block, M18AAP inhibitor)
O=C(N/N=C/c1cn(-c2ccccc2)nc1-c1cccs1)c1ccccc1F	Cardio protect 76
NC(=O)c1cc(Br)cc(C2CCCCC2)c1O	ALR inh 92
O=c1c2cn(Cc3ccccc3)c3ccccc3c-2nn1Cc1ccc(F)cc1Cl	none (no result: ALR inh)
COc1ccc(/C=C/c2c([N+](=O)[O-])c(=O)n(C)c(=O)n2C)cc1OC	none
Cc1ccc(S(=O)(=O)N(C)CC(=O)Nc2ccccc2N2CCCC2)cc1	ALR inh 83 (no result: PHOSPHO1 block, M18AAP inhibitor)
CCN1CCN(C(=O)c2ccccc2Nc2ccc(SC(F)F)cc2)CC1	ALR inh 90
CC1CC(C)CN(c2ccc(-n3cnnn3)cc2[N+](=O)[O-])C1 (stereo unspecified)	PHOSPHO1 block 60
COc1ccc2nc(NCCO)[nH]c2c1	none (no result: ALR inh)
CC(C)NC(=O)Nc1ccc2c(c1)C(=O)N([C@H](C)CO)C[C@H](C)[C@@H](CN(C)Cc1ccc(C(F)(F)F)cc1)OCCCC[C@H](C)O2	none (no result: PHOSPHO1 block, M18AAP inhibitor, ALR inh)
CCN(Cc1ccccc1)C(=O)c1cc2c(=O)oc3ccc(C)cc3c2s1	Cardio protect 97.4
CCCOC(=O)C(C)n1c(-c2ccccc2)nc2ccccc2c1=O (stereo unspecified)	ALR inh 91.3
Cc1ccc(C2C(C#N)=C(N)Oc3n[nH]c(-c4cccs4)c32)cc1 (stereo unspecified)	none
Nc1ccc2c(c1)-c1ccccc1S(=O)(=O)N2	ALR inh 100
O=C(N/N=C\c1ccccn1)C1COc2cc3ccccc3cc2O1 (stereo unspecified)	Cardio protect 86 (no result: ALR inh)
COC(=O)c1sccc1NC(=O)c1cc(C)on1	ALR inh 96
CN1/C(=C/C=C(/C#N)C(N)=O)C(C)(C)c2ccccc21	ALR inh 92
COc1ccc(NC(=O)C2Cc3c(-c4ccc(NC(C)=O)cc4)ccnc3O2)cn1 (stereo unspecified)	none (no result: PHOSPHO1 block, M18AAP inhibitor, PfG6PD inh, ALR inh)
COc1cccc(Nc2nnc(SCC(=O)Nc3sccc3C(N)=O)s2)c1	PHOSPHO1 block 62
COc1cc(-c2cnc3c(NC=O)cc(-c4ccccc4)cn23)cc(OC)c1OC	none (no result: PHOSPHO1 block, M18AAP inhibitor, PfG6PD inh, ALR inh)
CC1(C(=O)NCCc2ccccc2)Cc2c(-c3cccc(C(F)(F)F)c3)ccnc2O1 (stereo unspecified)	none (no result: PHOSPHO1 block, M18AAP inhibitor, PfG6PD inh, ALR inh)
c1ccc(CCn2nnnc2CN2CCCc3ccccc32)cc1	PHOSPHO1 block 64, ALR inh 89
COc1ccc(C(CNC(=O)c2ccc(-c3nc4ccccc4s3)o2)N2CCCC2)cc1 (stereo unspecified)	none (no result: PHOSPHO1 block, M18AAP inhibitor)
COc1ccc2c(c1)c1ncn(CCCN3CCOCC3)c(=O)c1n2C	none
O=C(CSc1nnc(Cc2ccccc2)n1-c1ccccc1)NNC(=O)Cc1ccccc1	ALR inh 98
Cc1nn(CC(=O)OCC(=O)c2ccc(OC(F)F)cc2)c(C)c1[N+](=O)[O-]	none (no result: PHOSPHO1 block, M18AAP inhibitor, ALR inh)
Cn1ccnc1SCC(=O)Nc1ccc(Oc2ccccc2)cc1	PHOSPHO1 block 84, ALR inh 99
COc1ccc(-c2cc(-c3nnc(COC(=O)C4CC4)o3)c3ccccc3n2)cc1OC	Cardio protect 80.5
CCc1nnc(SCC(=O)Nc2ccc(N3CCOCC3)cc2)o1	none
O=C(CSc1n[nH]c(=O)n1Cc1ccccc1)Nc1ccc(N2CCOCC2)cc1	none (no result: PHOSPHO1 block, M18AAP inhibitor, ALR inh)
COc1ccc(NC(=O)CSc2nc(NS(=O)(=O)c3ccccc3)cc(=O)[nH]2)cc1	ALR inh 100
COc1c(Cl)cc(Cl)cc1C(=O)Nc1ccc(NC(C)=O)cc1	none (no result: ALR inh)
Fc1ccccc1NC(=S)NCc1ccccc1	none (no result: ALR inh)
CCSCc1nnc(SCC(=O)Nc2cccc(SC)c2)n1C	ALR inh 98
C=CCN(c1ccccc1)S(=O)(=O)c1cc2c(cc1C)N(C)CCO2	ALR inh 97.0
O=c1ccc2cc3c([nH]c4ccc(Br)cc43)oc-2c1O	ALR inh 99.1 (no result: PfG6PD inh)
O=S(=O)(Nc1cccc(F)c1)c1ccc(S(=O)(=O)N2CCOCC2)cc1	none (no result: PHOSPHO1 block, M18AAP inhibitor, ALR inh)
CCN1CCN(c2ccc(Cl)cc2NC(=O)c2ccc(-n3nc(C)cc3C)cc2)CC1	none (no result: PHOSPHO1 block, M18AAP inhibitor)
O=C(CSC1=NCCS1)Nc1ccc(S(=O)(=O)N2CCCCCC2)cc1	ALR inh 98.3
NC(=S)NNc1c(F)c(F)c(F)c(F)c1F	ALR inh 97.5
O=C(CCCSc1nc2ccccc2s1)Nc1nccs1	none (no result: ALR inh)
O=C(CNC(=O)COc1ccccc1)NCc1cccnc1	none
O=C(N/N=C/c1cn(-c2ccccc2)nc1-c1cccnc1)c1ccc(F)cc1	Cardio protect 71
Cc1cc(N)ccc1-n1c(C)ccc1C	PfG6PD inh 59
O=C(NCC(=O)N1CCN(c2ccccc2O)CC1)c1ccc(Br)o1	ALR inh 98.7 (no result: PHOSPHO1 block, M18AAP inhibitor)

Source: PubChem BioAssay (several laboratories)
